Screening results from PubChem BioAssay.
NadD inh = inhibitors of S. aureus NadD, primary screen, biochemical, colorimetric, uHTS; Nicotinate-nucleotide adenylyltransferase NadD (Staphylococcus aureus N315); purified NadD enzyme, colorimetric absorbance read-out; inhibition, % at 20 µM; 360,000 tested, 0.78% active; in the data active = inhibition above about 26%
H9c2 TAG inh = inhibitors of triacylglycerol accumulation, primary screen, cell-based, uHTS, fluorescence, H9c2 | H9c2 cells, Nile Red lipid (TAG) fluorescence; cells loaded with 200 µM oleic acid | inhibition, % at 12.5 µM | 230,000 tested, 0.66% active;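 active = pattern-corrected inhibition of lipid staining of at least 50% with the nuclear-stain viability signal not falling by more than 50%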;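 note: 0% = DMSO wells and 100% = triacsin C control wells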
MPTP block = mitochondrial permeability transition pore inhibitors, primary screen, biochemical, isolated mouse mitochondria, absorbance | 360,000 tested, 1.4% active | Ca2+ swelling absorbance, 30 min | inhibition, % at 10 µM;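 active = inhibition of 50% or more, scaled per plate between neutral and stimulator controls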;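 note: 0% = DMSO wells given calcium and 100% = 1 mM EGTA wells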
aDG glyco act = activators of alpha-DG glycosylation, primary screen, uHTS, Pro5-aDG cells, AlphaScreen | activation, % at 10 µM | 360,000 tested, 0.22% active | alpha-DG glycosylation AlphaScreen (IIH6); 0% Pro5, 100% B10-LARGE cell signal;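 active = activation of at least 8% versus controls, or a plate z-score of at least 8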;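 note: Pro5 are CHO cells carrying HIG-tagged alpha-DG that lacks glycosylation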
MPTP counter = fluorescence retest of MPTP screen hits in isolated mitochondria, single concentration. shares compounds with MPTP block. membrane potential, Rhodamine 123 fluorescence. inhibition, % at 10 µM. 5,000 tested, 78% active. AID 624504, 2012; in the data active = inhibition above about 22%;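 note: 0% = DMSO vehicle and 100% = positive control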
MPTP swell DR = mitochondrial permeability transition pore inhibitors, dose response, biochemical, absorbance, uHTS hits; shares compounds with MPTP block; isolated mitochondria swelling; IC50, µM; 780 tested, 58% active; in the data active = IC50 below about 20 µM
MPTP counter DR = fluorescent counter-screen in isolated mitochondria, dose response, counter-screen for MPTP inhibitor project, biochemical, fluorescence, uHTS hits | shares compounds with MPTP block | isolated mitochondria counterscreen, fluorescence read-out | IC50, µM | 780 tested, 49% active | AID 651564, 2012; in the data active = IC50 below about 80 µM
Active calls of the source: *; i = inactive; . = no result shown. Shown are actives, neighbours in structure and some others; about 2.7% of the full set was active somewhere.

SMILES	NadD inh	H9c2 TAG inh	MPTP block	aDG glyco act	MPTP counter	others
CC(C(=O)Nc1ccc(Br)cc1C(=O)c1ccccc1)N1CCCCC1 (stereo not drawn)	7.9	.	-1.3	0.5	.
CCOc1cccc(=NC2CCCCC2)c2c(C)n(C)c(C)c12	8.9	5.9	62.5*	-0.2	70.7*
O=C1NC(=S)SC1=Cc1ccc(N(CCCl)CCCl)cc1	12.5	-28.9	52.9*	1.1	66.6*
CC(NCc1cccc(Cl)c1Cl)C(O)c1ccccc1 (stereo not drawn)	-10.9	.	71.8*	0.5	-2.7	MPTP swell DR=>100;MPTP counter DR=>80
CC(C)CCNC(=O)c1cc(C(=O)c2cc(F)ccc2O)cn(CCC(C)C)c1=O	-5.8	2.0	52.8*	-0.4	-2.0	MPTP swell DR=i;MPTP counter DR=5.94*
CCOC(=O)CNC(=O)N1Cc2cc(N3CCOCC3)ccc2-n2nncc2C1	-3.9	.	-0.7	-0.2	.
CC(C)(C)n1nnnc1C(c1cccc2ccccc12)N1CCC2(CC1)C(=O)NCN2c1ccccc1 (stereo not drawn)	17.3	.	2.3	0.5	.
Cn1nc(-c2ccc(OCC(=O)N3CCN(Cc4ccccc4)CC3)cc2)c2ccccc2c1=O	7.3	.	72.0*	3.3	43.0*
CCc1ccc(CN2CCN(Cc3ccc(SC)cc3)CC2)cc1	-6.5	.	56.5*	0.6	-7.4	MPTP swell DR=i;MPTP counter DR=45.1*
Cc1ccccc1-n1c(O)c(/C=C2/C(c3ccccc3)=Nc3ccccc32)c(=O)[nH]c1=O	0.9	28.9	38.4	0.2	.
CN1[C@@H]2CC[C@H]1CC(OC1c3ccccc3CCc3ccccc31)C2 (stereo partly drawn)	-12.2	28.1	97.4*	0.7	0.6	MPTP swell DR=7.78*;MPTP counter DR=>80
CCOC(=O)C1(CCOc2ccccc2)CCN(Cc2ccc(C)s2)CC1	-6.1	-21.9	65.3*	1.3	81.8*
c1ccc2c(CNC3CCCCCC3)c[nH]c2c1	-6.2	.	71.1*	0.3	-5.9	MPTP swell DR=8.66*;MPTP counter DR=72.8*
CN1OC[C@@H]2CN[C@H](c3ccc(Br)cc3)C[C@@H]21	6.2	-1.4	-3.0	0.2	.
Cc1ccc(-c2cc(-c3ccc(C)cc3)[n+](-c3ccccc3)c(-c3ccc(C)cc3)c2)cc1	4.4	21.2	94.9*	1.9	100.7*
Clc1cccc(N2CCNCC2)c1Cl	-1.1	.	-3.7	0.1	.
Oc1cc(Cl)c(Cl)c(Cl)c1Cl	-3.7	0.7	79.2*	0.2	98.8*
BrCC1C[n+]2c(SCc3ccccc3)nc3sc4c(c3c2O1)CCCC4 (stereo not drawn)	-2.6	7.1	3.1	-0.1	.
N#CC1c2ccccc2-n2nncc2CN1C(=O)c1ccccc1F (stereo not drawn)	-2.9	.	-0.1	0.2	.
CCCCCc1nc2ccccc2c(=O)n1-c1ccccc1[N+](=O)[O-]	2.2	.	1.5	0.1	.
C[C@H](CO)N1C[C@H](C)[C@@H](CN(C)C(=O)Oc2ccc3ccccc3c2)OCc2cn(nn2)CCCC1=O	5.0	2.5	-0.9	0.1	.
CCOc1cccc(C2NCc3ccccc3-n3cccc32)c1O (stereo not drawn)	0.5	8.6	0.6	-0.4	.
Cc1cc(C)c(C)c(C(O)(C(=O)O)c2ccccc2)c1 (stereo not drawn)	-1.8	17.6	0.5	-0.1	.
O=C1NC(=O)C(=Cc2ccccc2[N+](=O)[O-])C(=O)N1	7.7	1.6	-2.0	0.1	.
CCOc1cc(C2NCc3ccccc3-n3cccc32)ccc1O (stereo not drawn)	-5.2	-6.8	87.6*	1.0	-7.6	MPTP swell DR=7.09*;MPTP counter DR=>80
SMILES	NadD inh	H9c2 TAG inh	MPTP block	aDG glyco act	MPTP counter	others
Cc1cccc(CCNCc2cc3cccc(C)c3[nH]c2=O)c1	4.3	.	66.8*	0.2	43.7*
Cc1cc(Br)cn2c(CC(=O)N3CCCCC3)c(-c3ccc(F)cc3)nc12	-1.4	.	-1.0	0.3	.
Fc1ccccc1CNC1CN2CCC1CC2 (stereo not drawn)	-6.7	6.5	-2.8	-0.2	.
COc1ccc2c(c1)[C@@]13CCC=C[C@H]1[C@@H](C2)NCC3	-0.8	34.4	55.3*	0.0	-5.7	MPTP swell DR=i;MPTP counter DR=>80
Ic1ccccc1CN[C@@H]1C2CCN(CC2)[C@@H]1C(c1ccccc1)c1ccccc1	-1.0	73.9*	87.4*	0.0	0.7
Cc1cc2c(C(C)C)c(O)c(O)c(C=O)c2c(O)c1-c1c(C)cc2c(C(C)C)c(O)c(O)c(C=O)c2c1O	50.3*	-0.8	84.8*	0.2	19.4
COc1ccc(-n2nnnc2C(c2cccs2)N2CCC(n3c(=O)[nH]c4ccccc43)CC2)cc1 (stereo not drawn)	17.7	.	0.7	-0.3	.
COC(=O)[C@@H]1N=C(c2ccc(OC)cc2)O[C@]12C(=O)N(C)c1cccc(Cl)c12	3.1	.	0.8	-0.1	.
CN1CCC(N(C)c2nc(-c3ccc([N+](=O)[O-])cc3)nc3ccccc23)CC1	-4.4	58.7*	101.7*	-0.9	-16.4
Oc1cc(Cl)c(Cl)c(Cl)c1	3.3	.	94.9*	0.2	87.0*
c1ccc2c(N3CCNCC3)cccc2c1	0.3	11.5	69.6*	0.1	-5.2	MPTP swell DR=19.1*;MPTP counter DR=>80
CSCCC(c1nnnn1-c1ccc2c(c1)OCCO2)N1CCC(n2c(=O)[nH]c3ccccc32)CC1 (stereo not drawn)	3.1	.	0.2	-0.4	.
O=C1N(c2ccc(Cl)cc2)C(c2cccnc2)N2CCCN12 (stereo not drawn)	-2.1	16.0	67.4*	-0.3	103.8*
O=[N+]([O-])c1ccc(N2CCCC(C(F)(F)F)C2)c2ccncc12 (stereo not drawn)	2.8	.	76.8*	0.6	89.6*
O=C(Nc1ccc(Cl)cc1)N1CC2CC(C1)c1cccc(=O)n1C2 (stereo not drawn)	-4.0	17.3	59.6*	-0.1	103.0*
O=C(Nc1ccccc1Cl)OC1CN2CCC1CC2 (stereo not drawn)	0.2	6.8	0.5	0.1	.
CCC(c1nnnn1C1CCCCC1)N1CCC2(CC1)C(=O)NCN2c1ccccc1 (stereo not drawn)	-0.2	.	0.8	0.0	.
c1ccc2oc(-c3ccc4c(c3)CNCc3cnnn3-4)cc2c1	-7.1	.	2.1	0.0	.
Fc1ccc(C(OCCN2CCCC2)c2ccc(F)cc2)cc1	-3.0	.	-1.2	-0.1	.
